Only a sample is shown.
aSyn 5UTR act: Activators via SNCA 5'UTR binding, MLPCN; alpha-synuclein 5'UTR reporter, activators screen; activity score, % (tested at 7.5 µM), hits read low; 300,000 tested, 7.1% active; AID 1814, 2009; in the data active = activity score below about -60%
A number is an active result; – = inactive.

SMILES	aSyn 5UTR act
CC(C)(C)c1cc(C(=O)N/N=C/c2ccco2)n[nH]1	-146
COc1ccccc1OCC#CCSc1ncccn1	-81
N#Cc1c(NC(=O)CCCC(=O)O)sc2c1CCCCC2	–
C=CCn1c(C)cc(C(=O)CSc2n[nH]c(N)n2)c1C	-79
COc1ccc(COc2ccsc2C(=O)Nc2ccc(Cl)c(Cl)c2)cc1	-68
O=C(NCC(O)c1ccccc1)c1ccc(Cl)c(S(=O)(=O)N2CCCC2)c1 (configuration not stated)	-96
Cc1ccccc1Cn1c(O)c(N=NC(=S)Nc2ccccc2F)c2ccccc21	–
COc1cccc(NC(=O)CSc2nnc(-c3ccc(C)cc3)o2)c1	-114
CCCn1nnc(NC(=O)c2ccc(Br)cc2)n1	-137.1
c1ccc(-n2ncc3c(NCc4ccccn4)ncnc32)cc1	-69
O=c1cnnc(N/N=C/c2ccccn2)[nH]1	–
O=C(CNC(=O)c1cccs1)N/N=C/c1ccco1	-125
OC(COc1ccc(OCc2ccccc2)cc1)CN1CCCCC1 (configuration not stated)	-73
CC(=O)Nc1ccc(-c2nc3ccc(NC(C)=O)cc3o2)cc1	-103.9
Cc1nc(N)sc1-c1csc(Nc2ccccc2)n1	-130
COc1ccc(-c2cc(C(=O)N3CCCCCC3)no2)cc1	-85.5
Cc1ccccc1C(=O)NC(=S)Nc1ncccn1	-66.2
Clc1cccc(/C=N/Nc2nnc(Cl)c3ccccc23)c1	-197
CCN(CC)CCOC(=O)c1c(C)oc2ccc(OC)cc12	-112
COC(=O)c1sc(NC(=S)NC(=O)c2cccc(C)c2)nc1C	-143.8
CCC(C)c1ccc(NC(=O)c2cccs2)cc1 (configuration not stated)	-71.0
CC(=O)c1c(C)[nH]c(C(=O)Nc2nc(C)cs2)c1C	–
COc1ccccc1NC(=O)Cn1nnc(-c2ccccc2NC(=O)c2cc3ccccc3oc2=O)n1	-118.9
Cn1c(/C=C/c2ccccc2[N+](=O)[O-])nc2ccccc2c1=O	-133
COc1ccccc1-c1nc(-c2ccccn2)no1	–
SMILES	aSyn 5UTR act
Cc1cc(N/N=C/c2ccc([N+](=O)[O-])o2)nc2ccccc12	-133
Oc1[nH]c2ccccc2c1N=Nc1ccccc1F	-357
COc1ccc(-c2ccc(-c3noc(C)n3)c(OC)n2)cc1	-145.9
O=C1CC(c2ccc3c(c2)OCO3)Sc2nc3ccccc3n21 (configuration not stated)	-160
O=C(O)c1cc(N/N=C/c2ccc(OCc3ccccc3)cc2)ccc1Cl	-172
CN(C)c1ccc(/C=C/c2nc3ccccc3s2)cc1	–
Cc1cc(C)cc(C(=O)Nc2nc3ccccc3[nH]2)c1	-139.1
C/C(CC(=O)Nc1ccccn1)=N\NC(=O)c1ccc2ccccc2c1	-64
COc1cc(/C=N/Nc2ccc(C(F)(F)F)cn2)ccc1O	-147
C=CCOc1c(Cl)cc(C(=S)N2CCCC2)cc1OCC	-94.9
COc1ccc(N2C(=O)c3ccccc3NC2c2ccc(OC)c(Cn3cc([N+](=O)[O-])cn3)c2)cc1 (configuration not stated)	-87.3
CN(C)c1nc(-c2ccc([N+](=O)[O-])cc2)cs1	-123
S=C(NCCN1CCOCC1)Nc1ccc(-c2nc3ccccc3[nH]2)cc1	-129
O=C(c1ccc(Cl)cc1)c1coc2ccc(O)cc12	-128
O=C(COc1ccc(Br)cc1Br)NC1CCCC1	-113
COc1cccc(C(=O)NCC(=O)N2CCC(C)CC2)c1	-115.0
CSc1nc(N(C)NC(=O)c2ccc(F)cc2)c2ccccc2n1	–
COc1cccc(-c2nnc(SCC(=O)Nc3cc(C)on3)o2)c1	-66.2
C/C=C/C=C/C(=O)Nc1nccs1	-77
COc1ccc(-c2cc3nc(C)n(N)c(=O)c3s2)cc1	–
Fc1ccccc1Cn1nnc(-c2ccc3c(c2)OCO3)n1	-76.9
C/C(=N\NC(=O)c1c(Cl)c(C)nn1C)c1cccc(NC(=O)COc2ccccc2)c1	-80
Cc1ccc2nc(-c3ccc(NS(=O)(=O)c4c(C)n(C)c(=O)n(C)c4=O)cc3)sc2c1	-94
COc1ccc2c(c1)CCc1c-2nc2ccccc2c1N1CCOCC1	-86.8
Cc1cc(=O)n2nc(-c3ccc(C(F)(F)F)cc3)sc2n1	-149
SMILES	aSyn 5UTR act
CCNC(=O)NC(=O)COc1ccccc1C#N	-89.3
O=C(NC(=S)Nc1ccccc1F)c1ccc(Br)o1	-65.5
CC(=O)Nc1ccc(S(=O)(=O)N2CCN=C2SCc2ccc(C)cc2)cc1	-72.0
O=C(/C=C/Nc1ccc(F)cc1)c1ccc(Oc2ncccn2)cc1	-114.9
O=C(/C=C/c1ccco1)NC1=NCCS1	-108
O=C(NCCCn1ccnc1)Nc1ccc2c(c1)OCO2	-106.7
